Results as given in PubChem BioAssay (EPA / NIEHS).
Activity calls are given as the source filed them. Rule for the calls: active = hit-call score of the fitted dose curve at least 0.9, where 1 is the maximum; inactive = score below 0.9.

Assay: APR_HepG2_MicrotubuleCSK_72hr: Apredica 72-hour HepG2 Assay for Microtubule CSK Stabilty (AID 2282919)
Conditions: HepG2 microtubule cytoskeleton, high-content imaging, actives raise or lower the signal
Protocol: APR_HepG2_72hr is a cell-based, multiplexed-readout assay that uses HepG2, a human liver cell line, with measurements taken at 72 hours after chemical dosing in a 384-well plate.APR_HepG2_MicrotubuleCSK_72hr is one of 10 assay component(s) measured or calculated from the APR_HepG2_72hr assay. It is designed to make measurements of protein conformation, a form of conformation reporter, as detected with fluorescence intensity signals by HCS Fluorescent Imaging technology.Data from the assay component APR_HepG2_MicrotubuleCSK_72hr was analyzed into 1 assay endpoint. This assay endpoint, APR_HepG2_MicrotubuleCSK_72hr, was analyzed with bidirectional fitting relative to DMSO as the negative control and baseline of activity. Using a type of conformation reporter, measures of protein for gain or loss-of-signal activity can be used to understand the signaling at the cellular-level. Furthermore, this assay endpoint can be referred to as a primary readout, because this assay has produced multiple assay endpoints where this one serves a signaling function. To generalize the intended target to other relatable targets, this assay endpoint is annotated to the cell morphology intended target family, where the subfamily is cell conformation.
Cells were treated with dimethyl sulfoxide (DMSO) as a solvent control at a final concentration of 0.5% v/v or with compounds in DMSO with a resulting final DMSO concentration of 0.5% v/v. Compound treatment was done at concentrations of 0.39, 0.78, 1.56, 3.12, 6.24, 12.5, 25, 50, 100, and 200 uM in duplicate on each plate. Cells were treated with compounds for 1, 24, or 72 hr. Carbonyl […] m-chloro-phenylhydrazone (CCCP) and taxol were used as positive controls for mitochondrial function and cytoskeletal stability, respectively; DMSO served as the negative control for this experiment. Cells were fixed by the direct addition of 50 uL formaldehyde in Hank's Balanced Salt Solution (HBSS) to a final concentration of 3.7%. After incubation in the fixation medium for 30 min at room temperature (293-298 K), cells were rinsed twice with HBSS and treated with cell permeabilization buffer (16 uL of 0.5% Triton X-100) for 10 min at room temperature (293-298 K) before labeling. For mitochondrial membrane potential and mitochondrial measurements, pre-fixed cells were incubated with 50 uL of MitoTracker Red CMXRos (Invitrogen) at a concentration of 250 nM for 30 min before fixation. In the remaining cases, post-fixed cells were labeled by incubation with a multiplexed mixture of primary antibodies in HBSS for 60 min at room temperature (293-298 K) to detect immunoreactivity of c-Jun (1:500), phospho-histone H3 (1:100), phospho-histone H2A.x (1:200), p53 (1:400), alpha-tubulin (1:200) and Hoechst 33342 (2 ug/mL). Cells were labeled for multiplexed imaging on two separate plates: a) Hoechst 33342, MitoTracker Red, phospho-histone H3, and alpha-tubulin, and b) Hoechst 33342, phospho-histone H2A.x, and c-Jun. A final rinse with HBSS (50 uL) was performed before analysis. The primary and secondary antibodies for the proteins were phospho-histone H3 (rabbit anti-phospho-histone H3 and FITC-donkey anti-rabbit IgG), phospho-histone H2A.x (mouse anti-phospho-histone H2A.x and FITC-donkey anti-mouse IgG), c-Jun (rabbit anti-phospho-c-Jun and Cy3-donkey anti-rabbit IgG), p53 (sheep anti-p53 and Cy5-donkey anti-sheep IgG), alpha-tubulin (mouse anti-alpha-tubulin and Cy5-donkey anti-mouse IgG). These antibodies are available as the CellCiphr HepG2 assay kit (Millipore).Digital images of each well were captured using a Cellomics ArrayScan VTI (Thermo Scientific Cellomics) (0.8 NA objective, 0.63x optical coupler, and XF-93 filter set) at 20x magnification. The images were acquired using the autofocus feature of the ArrayScan instrument, which entails the following steps. First, the camera focuses on channel 1 (Hoechst 33342), where nuclei are identified. Second, a Z offset of 1 um is used for capturing mitochondria (MitoTracker Red). […]

| SMILES | outcome | AC50 |
| --- | --- | --- |
| Cc1ccc([N+](=O)[O-])cc1C | inactive |  |
| CC(C)(C)OOC(C)(C)C | inactive |  |
| OCC1CO1 (centres undefined) | inactive |  |
| COCCOCCO | inactive |  |
| CC(Cc1ccc(OCC(=O)O)cc1)NCC(O)c1csc(C(F)(F)F)n1 (centres undefined) | inactive |  |
| CCOP(=S)(Oc1ccc([N+](=O)[O-])cc1)c1ccccc1 (centres undefined) | inactive |  |
| CCN(CC)c1ccccc1 | inactive |  |
| Cc1cccc(N)c1 | inactive |  |
| O=P1(N(CCCl)CCCl)NCCCO1 (centres undefined) | inactive |  |
| CCC(C)(C)c1ccc(O)cc1 | inactive |  |
| O=[N+]([O-])c1ccccc1 | inactive |  |
| O=C(O)C(Cl)Cl | inactive |  |
| Cc1ccc(N)cc1N | inactive |  |
| CCCCCCCc1ccc(O)cc1 | inactive |  |
| CC(Cl)(Cl)C(=O)O | inactive |  |
| ClC1=C(Cl)C2(Cl)C3C(Cl)C(Cl)CC3C1(Cl)C2(Cl)Cl (centres undefined) |  | 98.6 µM (active) |
| Nc1cc2c3c(c1)C(c1ccccc1)=N[C@@H](NC(=O)c1cccnc1)C(=O)N3CC2 | inactive |  |
| CCOc1ccc(C(C)(C)COCc2cccc(Oc3ccccc3)c2)cc1 | inactive |  |
| c1nc[nH]n1 | inactive |  |
| CCOC(=O)c1ccccc1C(=O)OCC | inactive |  |

| SMILES | outcome | AC50 |
| --- | --- | --- |
| CN(C)C(=O)Cl | inactive |  |
| ClC(Cl)c1ccccc1 | inactive |  |
| CSC(C)(C)C=NO | inactive |  |
| Nc1ccc2ccccc2c1 | inactive |  |
| CCNc1nc(Cl)nc(NC(C)(C)C)n1 | inactive |  |
| c1ccc(OP(Oc2ccccc2)Oc2ccccc2)cc1 | inactive |  |
| c1ccc2c(c1)Nc1ccccc1S2 | inactive |  |
| CCCCN(CCCC)SN(C)C(=O)Oc1cccc2c1OC(C)(C)C2 |  | 97.1 µM (active) |
| O=[N+]([O-])c1ccc(Cl)c(Cl)c1 | inactive |  |
| Nc1ccc(Cl)cc1 | inactive |  |
| [N-]=[N+]=[N-] | inactive |  |
| CCOP(=S)(OCC)SCSCC | inactive |  |
| ClC(Cl)(Cl)c1ccccc1 | inactive |  |
| CCOS(=O)(=O)OCC | inactive |  |
| CCCCN(CCCC)N=O | inactive |  |
| CCCCc1ccccc1 | inactive |  |
| O=P(Oc1ccccc1)(Oc1ccccc1)Oc1ccccc1 |  | 79.4 µM (active) |
| CCC1(c2ccccc2)C(=O)N=C(O)NC1=O (centres undefined) | inactive |  |
| CCCN(CCC)c1c([N+](=O)[O-])cc(C(C)C)cc1[N+](=O)[O-] |  | 41.2 µM (active) |
